Measured values reported in PubChem BioAssay (EPA / NIEHS).
Inconclusive results are not listed. Calls of active or inactive are those of the source. How the source made its calls, unless noted: active means hit-call score of the fitted dose curve at least 0.9, where 1 is the maximum; inactive means score below 0.9.

Assays:
[1] = molecular target: human RAR-related Orphan Receptor gamma (RORg), RORC (gene 6097) (UniProt P51449); test: ATG_RORg_TRANS: Attagene TRANS-FACTORIAL HepG2 Assay for human RAR-related Orphan Receptor gamma (RORg) (AID 2283011; active means hit-call score of the fitted dose curve at least 0.9, where 1 is the maximum)
How it was run: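 Activity is scored as increase in GAL4-UAS reporter mRNA over DMSO, detected by fluorescent RT-PCR and capillary electrophoresis in HepG2 cells transiently expressing a RORg-Gal4 chimera, 24 h after dosing.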

[2] = read-out: E-selectin (Homo sapiens) (UniProt P16581); test: BSK_3C_Eselectin: BioMAP Diversity Plus: 3C Assay for Eselectin Biomarker Activity (AID 2283015); settings: primary human endothelial cells (HUVEC); actives raise or lower the signal
How it was run: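 Human vascular endothelium from umbilical vein is exposed to test chemicals for 24 h. E-selectin levels are read by ELISA and compared with DMSO controls.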

[3] = read-out: Interleukin-1 alpha (IL1a), IL1A (gene 3552); test: BSK_BE3C_IL1a: BioMAP Diversity Plus: BE3C Assay for Interleukin-1 alpha (IL1a) Biomarker Activity (AID 2283016); settings: primary human bronchial epithelial cells; actives raise or lower the signal
How it was run: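 Human primary bronchial epithelial cells (BE3C system) were dosed with compound and IL-1a measured by ELISA 24 h later. Activity was fitted bidirectionally against DMSO baseline; cytotoxicity was tracked in parallel cultures by SRB total-protein staining.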

[4] = read-out: Monocyte Chemoattractant Protein-1 (MCP1), CCL2 (gene 6347); test: BSK_3C_MCP1: BioMAP Diversity Plus: 3C Assay for Monocyte Chemoattractant Protein-1 (MCP1) Biomarker Activity (AID 2283017); settings: primary human endothelial cells (HUVEC); actives raise or lower the signal
How it was run: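 Endothelial cells from human umbilical vein are dosed with chemical, cultured 24 h, then assayed for MCP-1 by ELISA; both increases and decreases are modelled against DMSO controls.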

[5] = read-out: Monocyte Chemoattractant Protein-1 (MCP1), CCL2 (gene 6347); test: BSK_4H_MCP1: BioMAP Diversity Plus: 4H Assay for Monocyte Chemoattractant Protein-1 (MCP1) Biomarker Activity (AID 2283018); settings: primary human endothelial cells (HUVEC); actives raise or lower the signal
How it was run: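 Human umbilical vein endothelial cells (4H system) dosed with chemical; MCP-1 measured by ELISA 24 h after dosing. Bidirectional curve fitting against DMSO negative control as baseline; parallel SRB total-protein staining tracks overt cytotoxicity.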

[6] = read-out: Interleukin-8 (IL8), CXCL8 (gene 3576); test: BSK_3C_IL8: BioMAP Diversity Plus: 3C Assay for Interleukin-8 (IL8) Biomarker Activity (AID 2283020); settings: primary human endothelial cells (HUVEC); actives raise or lower the signal
How it was run: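 Primary human umbilical vein endothelial cells (3C system) were exposed to test chemical for 24 h, then IL-8 was quantified by ELISA. Responses were fitted bidirectionally against DMSO vehicle as baseline.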

[7] = read-out: Monokine induced gamma interferon (MIG), CXCL9 (gene 4283); test: BSK_3C_MIG: BioMAP Diversity Plus: 3C Assay for Monokine induced gamma interferon (MIG) Biomarker Activity (AID 2283021); settings: primary human endothelial cells (HUVEC); actives raise or lower the signal;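 on AC50: MIG protein level measured by immunoassay in the treated endothelial cultures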
How it was run: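 Primary human umbilical vein endothelial cells in the 3C system were exposed to chemical for 24 h, after which MIG was quantified by ELISA. Activity was fitted bidirectionally against DMSO as negative control and baseline.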

[8] = BSK_3C_SRB: Viability Assessment in the BioMAP Diversity Plus: 3C Assay (AID 2283023); settings: primary human endothelial cells (HUVEC);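 further: fitted both ways against DMSO so a hit may be signal rise or drop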
How it was run: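 Cells were dosed with chemical, cultured 24 h, fixed with 10% TCA, stained with 0.1% SRB and read at 560 nm. Human umbilical vein endothelium was used; DMSO served as negative control and baseline.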

[9] = read-out: Matrix Metallopeptidase 1 (MMP1), MMP1 (gene 4312); test: BSK_BE3C_MMP1: BioMAP Diversity Plus: BE3C Assay for Matrix Metallopeptidase 1 (MMP1) Biomarker Activity (AID 2283024); settings: primary human bronchial epithelial cells; actives raise or lower the signal
How it was run: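 Primary human bronchial epithelial cells were dosed with test chemicals, and MMP1 levels were measured by ELISA 24 h later. Data were fitted bidirectionally against DMSO as the negative control and activity baseline.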

[10] = BSK_3C_Vis: BioMAP Diversity Plus: 3C Assay for Morphology Visualization (AID 2283025); settings: primary human endothelial cells (HUVEC);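 further: fitted both ways so gain or loss versus DMSO counts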
How it was run: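 Human umbilical vein endothelial cells in the 3C system were imaged by light microscopy 24 h after chemical dosing to record cell morphology. Activity was fitted bidirectionally against DMSO as negative control and baseline; the endpoint serves as a background control.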

[11] = read-out: Pselectin, SELP (gene 6403); test: BSK_4H_Pselectin: BioMAP Diversity Plus: 4H Assay for Pselectin Biomarker Activity (AID 2283026); settings: primary human endothelial cells (HUVEC); actives raise or lower the signal
How it was run: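 Primary human umbilical vein endothelial cells were exposed to test chemical for 24 h, then cell-surface P-selectin was quantified by ELISA. Activity was fitted bidirectionally against DMSO as negative control and baseline.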

[12] = BSK_4H_SRB: Viability Assessment in the BioMAP Diversity Plus: 4H Assay (AID 2283027); settings: primary human endothelial cells (HUVEC);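 further: cells exposed to compound for 24 h before staining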;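 on AC50: curves fitted both ways versus DMSO so AC50 may be loss or gain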
How it was run: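 Human umbilical vein endothelial cells, 24 h after chemical dosing; total protein measured by 0.1% sulforhodamine B staining after 10% TCA fixation, read at 560 nm. Bidirectional fitting against DMSO.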

[13] = BSK_BE3C_SRB: Viability Assessment in the BioMAP Diversity Plus: BE3C Assay (AID 2283028); settings: primary human bronchial epithelial cells;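 on AC50: fitted both ways so AC50 may mark signal gain or loss versus DMSO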
How it was run: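 Overt cytotoxicity was assessed as total protein in confluent human primary bronchial epithelial cultures 24 h after chemical addition, using 0.1% sulforhodamine B staining read at 560 nm.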

[14] = read-out: Thrombomodulin, THBD (gene 7056); test: BSK_3C_Thrombomodulin: BioMAP Diversity Plus: 3C Assay for Thrombomodulin Biomarker Activity (AID 2283029); settings: primary human endothelial cells (HUVEC); actives raise or lower the signal
How it was run: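 Primary human umbilical vein endothelial cells (3C system) were exposed to chemical for 24 h, then thrombomodulin levels were measured by ELISA. Activity was fitted bidirectionally against the DMSO negative control as baseline.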

[15] = molecular target: Retinoic acid receptor RXR-alpha (Homo sapiens) (UniProt P19793); test: ATG_RXRa_TRANS: Attagene TRANS-FACTORIAL HepG2 Assay for human Retinoid X Receptor alpha (RXRa) (AID 2283012; active means hit-call score of the fitted dose curve at least 0.9, where 1 is the maximum)
How it was run: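 HepG2 cells transiently transfected with multiplexed GAL4-UAS reporter units and chimeric NR-GAL4 fusions, dosed 24 h. Reporter mRNA measured by RT-PCR, FAM labelling, HpaI digestion and capillary electrophoresis; gain-of-signal fitted relative to DMSO baseline.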

[16] = molecular target: human Retinoid X Receptor beta (RXRb), RXRB (gene 6257) (UniProt P28702); test: ATG_RXRb_TRANS: Attagene TRANS-FACTORIAL HepG2 Assay for human Retinoid X Receptor beta (RXRb) (AID 2283013; active means hit-call score of the fitted dose curve at least 0.9, where 1 is the maximum)
How it was run: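 HepG2 cells transiently transfected with multiplexed reporter units driven by GAL4-UAS and exogenous chimeric NR-Gal4 proteins; treated 24 h. Reporter mRNA measured by RT-PCR, 6-FAM labelling and capillary electrophoresis; gain-of-signal fitted versus DMSO baseline.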

[17] = read-out: Human Leukocyte Antigen - DR isotype (HLADR), HLA-DRA (gene 3122); test: BSK_3C_HLADR: BioMAP Diversity Plus: 3C Assay for Human Leukocyte Antigen - DR isotype (HLADR) Biomarker Activity (AID 2283019); settings: primary human endothelial cells (HUVEC); actives raise or lower the signal
How it was run: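 Endothelial cells from human umbilical vein are treated with test chemical; after 24 h, HLA-DR levels are measured by ELISA. Data are fitted in both directions using DMSO as the baseline.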

[18] = molecular target: human Vitamin D Receptor (VDR), VDR (gene 7421) (UniProt P11473); test: ATG_VDR_TRANS: Attagene TRANS-FACTORIAL HepG2 Assay for human Vitamin D Receptor (VDR) (AID 2283022; active means hit-call score of the fitted dose curve at least 0.9, where 1 is the maximum)
How it was run: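 Fluorescence of labelled reporter cDNA fragments, resolved by capillary electrophoresis, gives mRNA induction after 24 h treatment of HepG2 cells carrying transfected Gal4-fusion reporter units. Activity is fitted in the positive direction with DMSO as baseline.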

[19] = molecular target: human Thyroid Receptor alpha (THRa1), THRA (gene 7067) (UniProt P10827); test: ATG_THRa1_TRANS: Attagene TRANS-FACTORIAL HepG2 Assay for human Thyroid Receptor alpha (THRa1) (AID 2283014; active means hit-call score of the fitted dose curve at least 0.9, where 1 is the maximum)
How it was run: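 First, HepG2 cells receive multiple GAL4-UAS reporter units and the chimeric receptor. They are then dosed for 24 h, after which RNA is reverse-transcribed, amplified, labelled, HpaI-cut and sized by capillary electrophoresis; gain relative to DMSO is scored.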

Measured: AC50

Sequence of Retinoic acid receptor RXR-alpha (Homo sapiens) (P19793 whole entry, looked up, the tested form may be a part): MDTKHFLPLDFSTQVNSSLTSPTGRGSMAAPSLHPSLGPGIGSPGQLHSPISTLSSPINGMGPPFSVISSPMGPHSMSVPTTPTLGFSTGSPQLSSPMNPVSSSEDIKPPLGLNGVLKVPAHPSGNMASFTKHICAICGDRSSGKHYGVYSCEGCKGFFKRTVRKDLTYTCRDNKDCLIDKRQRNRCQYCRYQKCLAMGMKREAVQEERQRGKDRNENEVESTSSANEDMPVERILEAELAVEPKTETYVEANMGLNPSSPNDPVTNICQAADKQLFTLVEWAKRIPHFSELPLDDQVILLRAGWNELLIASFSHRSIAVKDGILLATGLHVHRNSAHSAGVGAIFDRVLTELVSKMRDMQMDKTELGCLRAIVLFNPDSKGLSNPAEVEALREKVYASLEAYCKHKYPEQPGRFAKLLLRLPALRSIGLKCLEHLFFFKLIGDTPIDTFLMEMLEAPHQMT
Sequence of human Thyroid Receptor alpha (THRa1), THRA (gene 7067) (P10827 whole entry, looked up, the tested form may be a part): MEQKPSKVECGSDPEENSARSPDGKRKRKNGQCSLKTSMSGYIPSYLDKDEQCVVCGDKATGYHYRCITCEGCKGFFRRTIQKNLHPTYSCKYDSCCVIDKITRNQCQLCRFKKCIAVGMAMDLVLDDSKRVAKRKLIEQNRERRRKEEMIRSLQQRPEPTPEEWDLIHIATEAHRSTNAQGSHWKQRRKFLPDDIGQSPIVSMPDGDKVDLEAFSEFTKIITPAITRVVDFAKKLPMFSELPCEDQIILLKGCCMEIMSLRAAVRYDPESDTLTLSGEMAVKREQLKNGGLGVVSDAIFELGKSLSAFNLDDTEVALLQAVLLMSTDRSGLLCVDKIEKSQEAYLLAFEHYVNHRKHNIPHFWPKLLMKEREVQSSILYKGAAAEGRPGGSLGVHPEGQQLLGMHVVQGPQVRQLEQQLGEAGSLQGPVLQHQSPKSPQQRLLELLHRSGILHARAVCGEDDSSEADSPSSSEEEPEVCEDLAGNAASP
Sequence of E-selectin (Homo sapiens) (P16581 whole entry, looked up): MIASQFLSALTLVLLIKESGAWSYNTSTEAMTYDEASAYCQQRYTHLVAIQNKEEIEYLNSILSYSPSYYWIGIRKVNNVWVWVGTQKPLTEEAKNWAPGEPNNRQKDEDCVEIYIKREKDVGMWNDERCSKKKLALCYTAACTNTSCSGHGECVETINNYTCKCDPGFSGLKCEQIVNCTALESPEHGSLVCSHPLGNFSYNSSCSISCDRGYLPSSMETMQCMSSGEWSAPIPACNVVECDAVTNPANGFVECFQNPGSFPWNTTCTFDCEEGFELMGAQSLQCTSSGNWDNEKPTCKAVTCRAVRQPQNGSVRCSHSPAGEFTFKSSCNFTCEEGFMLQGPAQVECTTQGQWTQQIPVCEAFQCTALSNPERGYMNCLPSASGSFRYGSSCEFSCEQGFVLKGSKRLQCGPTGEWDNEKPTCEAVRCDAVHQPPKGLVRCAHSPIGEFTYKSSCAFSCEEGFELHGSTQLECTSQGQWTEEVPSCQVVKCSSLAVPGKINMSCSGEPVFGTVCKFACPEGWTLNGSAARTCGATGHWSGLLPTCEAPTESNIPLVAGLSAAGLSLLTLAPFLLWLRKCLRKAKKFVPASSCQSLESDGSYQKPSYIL
Sequence of human Retinoid X Receptor beta (RXRb), RXRB (gene 6257) (P28702 whole entry, looked up, the tested form may be a part): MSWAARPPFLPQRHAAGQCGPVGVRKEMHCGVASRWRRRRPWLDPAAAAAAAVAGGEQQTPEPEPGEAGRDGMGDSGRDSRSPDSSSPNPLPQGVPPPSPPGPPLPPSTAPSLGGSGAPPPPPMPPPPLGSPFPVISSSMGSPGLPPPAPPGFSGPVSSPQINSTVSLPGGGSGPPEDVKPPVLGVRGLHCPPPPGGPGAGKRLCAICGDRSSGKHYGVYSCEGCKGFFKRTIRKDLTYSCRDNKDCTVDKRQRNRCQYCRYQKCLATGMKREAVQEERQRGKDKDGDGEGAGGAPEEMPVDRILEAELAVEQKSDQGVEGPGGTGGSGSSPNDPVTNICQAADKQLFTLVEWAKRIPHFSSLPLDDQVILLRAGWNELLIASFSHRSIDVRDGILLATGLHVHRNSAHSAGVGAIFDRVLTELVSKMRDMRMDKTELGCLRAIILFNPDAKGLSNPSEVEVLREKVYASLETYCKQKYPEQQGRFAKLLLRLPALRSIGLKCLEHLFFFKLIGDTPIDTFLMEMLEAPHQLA
Sequence of human Vitamin D Receptor (VDR), VDR (gene 7421) (P11473 whole entry, looked up, the tested form may be a part): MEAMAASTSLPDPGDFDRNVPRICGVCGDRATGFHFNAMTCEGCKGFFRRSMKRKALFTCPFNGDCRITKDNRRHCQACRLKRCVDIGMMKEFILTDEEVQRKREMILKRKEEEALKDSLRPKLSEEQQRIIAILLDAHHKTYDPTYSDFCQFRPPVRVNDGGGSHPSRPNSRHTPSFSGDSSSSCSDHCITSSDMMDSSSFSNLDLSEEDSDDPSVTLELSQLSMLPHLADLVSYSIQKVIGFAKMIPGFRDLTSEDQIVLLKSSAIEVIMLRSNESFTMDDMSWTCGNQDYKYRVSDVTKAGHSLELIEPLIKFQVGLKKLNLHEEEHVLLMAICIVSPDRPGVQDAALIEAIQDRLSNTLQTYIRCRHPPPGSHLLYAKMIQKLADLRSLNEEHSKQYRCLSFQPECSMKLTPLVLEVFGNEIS
Sequence of human RAR-related Orphan Receptor gamma (RORg), RORC (gene 6097) (P51449 whole entry, looked up, the tested form may be a part): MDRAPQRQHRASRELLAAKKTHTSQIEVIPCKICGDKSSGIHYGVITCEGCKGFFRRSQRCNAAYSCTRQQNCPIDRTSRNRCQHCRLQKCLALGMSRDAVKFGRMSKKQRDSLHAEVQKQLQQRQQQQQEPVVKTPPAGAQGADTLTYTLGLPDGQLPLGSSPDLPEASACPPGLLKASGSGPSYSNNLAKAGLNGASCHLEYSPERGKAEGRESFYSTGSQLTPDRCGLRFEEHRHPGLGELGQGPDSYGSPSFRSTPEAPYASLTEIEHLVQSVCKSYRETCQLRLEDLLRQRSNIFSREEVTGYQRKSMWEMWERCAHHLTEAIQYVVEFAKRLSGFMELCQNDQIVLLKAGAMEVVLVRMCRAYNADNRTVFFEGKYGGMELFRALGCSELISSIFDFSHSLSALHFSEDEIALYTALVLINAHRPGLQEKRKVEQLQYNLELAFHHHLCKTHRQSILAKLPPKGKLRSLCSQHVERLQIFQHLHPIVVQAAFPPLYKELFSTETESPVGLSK

CC(Oc1cccc(Cl)c1)C(=O)O (centres undefined)
not listed: [15] | [16] | [17] | [18] | [19]
inactive: all other assays above

C#CCC1=C(C)C(OC(=O)C2C(C=C(C)C)C2(C)C)CC1=O (centres undefined)
active: [2] 36 µM | [4] 32.2 µM | [5] 20.6 µM | [17] 20 µM | [6] 30.7 µM | [8] 28.5 µM | [11] 31.6 µM | [12] 33.8 µM | [13] 18 µM
inactive: [15] | [16] | [3] | [7] | [18] | [9] | [10] | [14]

CSC1=N[C@@](C)(c2ccccc2)C(=O)N1Nc1ccccc1
active: [2] 6.26 µM | [5] 27.8 µM | [6] 8.64 µM | [8] 7.26 µM | [12] 2.88 µM
not listed: [1] | [17]
inactive: all other assays above

CCOP(=S)(OCC)SCCSCC
active: [10] 9.8 µM
not listed: [1] | [17] | [18]
inactive: all other assays above

CCc1cccc(CC)c1N(COC)C(=O)CCl
active: [2] 21.2 µM | [4] 14.4 µM | [5] 22 µM | [17] 20 µM | [8] 20 µM | [10] 39 µM | [11] 14.9 µM | [12] 14.8 µM
inactive: [15] | [19] | [3] | [6] | [7] | [9] | [13] | [14]

COP(=O)(OC)OC(Br)C(Cl)(Cl)Br (centres undefined)
inactive: [9] | [14]
active: [2] 30.1 µM | [3] 29.8 µM | [4] 35.6 µM | [5] 30.1 µM | [17] 14.9 µM | [6] 34.9 µM | [7] 35.2 µM | [8] 28.8 µM | [10] 16.3 µM | [11] 13.2 µM | [12] 29 µM | [13] 25 µM
